# Data from paper PMC7862700, “An all-to-all approach to the identification of sequence-specific readers for epigenetic DNA modifications on cytosine”.
# How the values were obtained:
# Assay in all cases: DAPPL (digital affinity profiling via proximity ligation, sequencing); 10 mM Tris-HCl pH 7.5, 50 mM NaCl, 1 mM DTT, 4% glycerol, room temperature, 30 min; GST-TFs on glutathione beads, 16-mer random dsDNA library, 0.1% formaldehyde crosslink after washing; high values mean tight binding
# Conditions in all cases: protein: recombinant; tags: N-terminal GST; dsDNA, one strand shown
# GABPA = target: T1, GABPA (Homo sapiens, UniProt Q06546 1-454)
# T1 sequence: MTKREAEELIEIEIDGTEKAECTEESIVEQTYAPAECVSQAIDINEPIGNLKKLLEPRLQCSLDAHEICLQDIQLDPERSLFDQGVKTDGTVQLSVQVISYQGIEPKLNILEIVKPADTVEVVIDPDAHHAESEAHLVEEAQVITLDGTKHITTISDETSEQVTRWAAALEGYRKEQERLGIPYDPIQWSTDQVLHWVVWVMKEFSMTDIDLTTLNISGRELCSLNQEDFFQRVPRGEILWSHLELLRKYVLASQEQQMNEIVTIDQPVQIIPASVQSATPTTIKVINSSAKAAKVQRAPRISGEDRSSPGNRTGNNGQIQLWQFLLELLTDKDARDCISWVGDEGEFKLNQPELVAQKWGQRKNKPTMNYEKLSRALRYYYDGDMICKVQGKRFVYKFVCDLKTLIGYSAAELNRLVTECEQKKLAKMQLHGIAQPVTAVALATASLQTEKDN
# Outline: (§1)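 Binding signal is each hexamer's read frequency for a factor divided by its frequency in the tag-only sample. The factors were GST-fused human transcription factors from yeast, captured on glutathione beads, DNA-barcoded and pooled with that sample. Pools were incubated with 200 nmole of a random double-stranded 16-mer DNA library in Tris/NaCl/DTT/glycerol buffer at room temperature for 30 min, then washed, crosslinked with 0.1% formaldehyde, proximity-ligated with BsaI/T4 ligase (1 h, 37 °C), PCR-amplified and sequenced on an Illumina NextSeq500.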
# EHF = target: T2, EHF (Homo sapiens, UniProt Q9NZC4 1-300)
# T2 sequence: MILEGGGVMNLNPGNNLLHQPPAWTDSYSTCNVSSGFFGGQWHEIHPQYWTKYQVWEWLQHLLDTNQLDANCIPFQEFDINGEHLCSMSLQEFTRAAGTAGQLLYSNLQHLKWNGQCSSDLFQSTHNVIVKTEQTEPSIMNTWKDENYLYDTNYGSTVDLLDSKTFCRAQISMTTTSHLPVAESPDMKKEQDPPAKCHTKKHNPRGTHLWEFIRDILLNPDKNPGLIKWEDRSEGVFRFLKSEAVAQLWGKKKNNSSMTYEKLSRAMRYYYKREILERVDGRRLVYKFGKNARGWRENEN
# Outline: as §1
# ETV5 = ETV5 (Homo sapiens, UniProt P41161 1-510)
# Chain of ETV5 (P41161 whole entry): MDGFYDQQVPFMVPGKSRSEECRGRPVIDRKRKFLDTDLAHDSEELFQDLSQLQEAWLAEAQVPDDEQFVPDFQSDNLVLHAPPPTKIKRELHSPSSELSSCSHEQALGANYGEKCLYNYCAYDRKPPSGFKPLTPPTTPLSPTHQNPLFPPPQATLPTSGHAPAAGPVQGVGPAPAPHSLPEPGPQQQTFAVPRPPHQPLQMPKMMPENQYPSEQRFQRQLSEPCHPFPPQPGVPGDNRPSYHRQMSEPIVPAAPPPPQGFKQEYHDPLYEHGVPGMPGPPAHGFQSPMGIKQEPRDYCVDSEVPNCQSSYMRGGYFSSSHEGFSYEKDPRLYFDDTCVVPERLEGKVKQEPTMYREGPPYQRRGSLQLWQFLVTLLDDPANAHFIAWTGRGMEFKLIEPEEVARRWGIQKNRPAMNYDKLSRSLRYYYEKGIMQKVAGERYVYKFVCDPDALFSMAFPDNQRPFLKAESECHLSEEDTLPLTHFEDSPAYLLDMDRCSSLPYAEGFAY
# Outline: as §1
# ELF4 = ELF4 (Homo sapiens, UniProt Q99607 1-663)
# Chain of ELF4 (Q99607 whole entry): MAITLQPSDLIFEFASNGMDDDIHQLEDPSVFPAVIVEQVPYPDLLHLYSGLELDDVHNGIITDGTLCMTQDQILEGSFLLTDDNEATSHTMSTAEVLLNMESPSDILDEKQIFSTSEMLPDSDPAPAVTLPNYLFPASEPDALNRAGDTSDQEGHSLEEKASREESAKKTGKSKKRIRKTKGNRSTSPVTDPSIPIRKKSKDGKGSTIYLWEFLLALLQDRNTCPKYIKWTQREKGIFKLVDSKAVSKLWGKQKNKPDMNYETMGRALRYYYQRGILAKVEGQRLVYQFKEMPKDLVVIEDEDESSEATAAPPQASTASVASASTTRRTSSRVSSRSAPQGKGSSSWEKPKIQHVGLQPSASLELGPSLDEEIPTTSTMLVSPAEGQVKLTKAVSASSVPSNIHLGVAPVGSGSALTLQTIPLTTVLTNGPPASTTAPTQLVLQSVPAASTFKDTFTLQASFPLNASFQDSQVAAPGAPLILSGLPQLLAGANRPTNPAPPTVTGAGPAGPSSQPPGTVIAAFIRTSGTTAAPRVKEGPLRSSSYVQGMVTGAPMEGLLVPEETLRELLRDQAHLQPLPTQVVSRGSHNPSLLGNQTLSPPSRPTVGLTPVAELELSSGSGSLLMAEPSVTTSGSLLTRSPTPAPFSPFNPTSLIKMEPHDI
# Outline: as §1
# ELK4 = target: T3, ELK4 (Homo sapiens, UniProt P28324-2 1-405)
# T3 sequence: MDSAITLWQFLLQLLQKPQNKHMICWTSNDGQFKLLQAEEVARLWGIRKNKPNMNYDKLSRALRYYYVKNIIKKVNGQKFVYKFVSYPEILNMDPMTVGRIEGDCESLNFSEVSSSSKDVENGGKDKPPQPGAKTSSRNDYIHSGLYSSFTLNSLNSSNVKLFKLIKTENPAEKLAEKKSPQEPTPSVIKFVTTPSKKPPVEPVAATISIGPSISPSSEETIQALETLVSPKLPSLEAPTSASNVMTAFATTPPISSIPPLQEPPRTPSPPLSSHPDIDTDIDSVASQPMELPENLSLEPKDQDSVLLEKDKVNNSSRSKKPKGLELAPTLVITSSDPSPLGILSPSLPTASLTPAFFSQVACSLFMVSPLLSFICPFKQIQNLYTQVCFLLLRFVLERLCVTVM
# Outline: as §1
# ETV2 = target: T4, ETV2 (Homo sapiens, UniProt O00321 1-342)
# T4 sequence: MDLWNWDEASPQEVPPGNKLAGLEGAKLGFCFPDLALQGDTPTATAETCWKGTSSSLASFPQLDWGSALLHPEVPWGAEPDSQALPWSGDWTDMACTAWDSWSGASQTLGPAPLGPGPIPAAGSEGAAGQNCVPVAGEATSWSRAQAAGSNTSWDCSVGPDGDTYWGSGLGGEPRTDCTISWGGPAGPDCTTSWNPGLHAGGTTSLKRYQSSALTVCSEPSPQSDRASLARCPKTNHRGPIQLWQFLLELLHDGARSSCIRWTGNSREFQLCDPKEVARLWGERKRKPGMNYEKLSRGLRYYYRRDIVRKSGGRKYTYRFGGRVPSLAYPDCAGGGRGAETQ
# Outline: as §1
# ELF3 = target: T5, ELF3 (Homo sapiens, UniProt P78545 1-371)
# T5 sequence: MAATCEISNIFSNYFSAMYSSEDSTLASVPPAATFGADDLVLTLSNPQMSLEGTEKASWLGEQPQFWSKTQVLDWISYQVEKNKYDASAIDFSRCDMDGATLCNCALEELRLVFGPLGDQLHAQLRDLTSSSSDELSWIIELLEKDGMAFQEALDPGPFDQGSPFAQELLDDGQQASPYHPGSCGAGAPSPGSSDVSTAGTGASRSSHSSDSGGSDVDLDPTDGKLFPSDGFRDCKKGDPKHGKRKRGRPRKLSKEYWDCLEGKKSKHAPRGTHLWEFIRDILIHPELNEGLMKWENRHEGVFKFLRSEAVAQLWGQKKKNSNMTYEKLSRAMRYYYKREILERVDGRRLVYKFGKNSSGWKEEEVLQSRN
# Outline: as §1
# ETV1 = ETV1 (Homo sapiens, UniProt P50549 1-477)
# Chain of ETV1 (P50549 whole entry): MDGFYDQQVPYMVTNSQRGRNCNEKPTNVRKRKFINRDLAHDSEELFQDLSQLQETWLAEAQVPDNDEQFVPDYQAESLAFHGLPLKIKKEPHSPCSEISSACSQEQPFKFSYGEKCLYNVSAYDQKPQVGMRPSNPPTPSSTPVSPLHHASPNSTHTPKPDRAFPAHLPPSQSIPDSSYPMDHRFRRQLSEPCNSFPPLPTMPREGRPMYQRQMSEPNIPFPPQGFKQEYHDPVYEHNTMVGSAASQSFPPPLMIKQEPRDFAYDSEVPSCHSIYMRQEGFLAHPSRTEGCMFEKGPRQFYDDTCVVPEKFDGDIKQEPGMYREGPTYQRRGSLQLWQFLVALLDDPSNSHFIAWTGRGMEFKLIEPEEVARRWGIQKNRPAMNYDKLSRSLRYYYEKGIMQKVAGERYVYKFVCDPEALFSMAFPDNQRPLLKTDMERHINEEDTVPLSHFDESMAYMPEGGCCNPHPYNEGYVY
# Outline: as §1
# ERF = target: T6, ERF (Homo sapiens, UniProt P50548 1-548)
# T6 sequence: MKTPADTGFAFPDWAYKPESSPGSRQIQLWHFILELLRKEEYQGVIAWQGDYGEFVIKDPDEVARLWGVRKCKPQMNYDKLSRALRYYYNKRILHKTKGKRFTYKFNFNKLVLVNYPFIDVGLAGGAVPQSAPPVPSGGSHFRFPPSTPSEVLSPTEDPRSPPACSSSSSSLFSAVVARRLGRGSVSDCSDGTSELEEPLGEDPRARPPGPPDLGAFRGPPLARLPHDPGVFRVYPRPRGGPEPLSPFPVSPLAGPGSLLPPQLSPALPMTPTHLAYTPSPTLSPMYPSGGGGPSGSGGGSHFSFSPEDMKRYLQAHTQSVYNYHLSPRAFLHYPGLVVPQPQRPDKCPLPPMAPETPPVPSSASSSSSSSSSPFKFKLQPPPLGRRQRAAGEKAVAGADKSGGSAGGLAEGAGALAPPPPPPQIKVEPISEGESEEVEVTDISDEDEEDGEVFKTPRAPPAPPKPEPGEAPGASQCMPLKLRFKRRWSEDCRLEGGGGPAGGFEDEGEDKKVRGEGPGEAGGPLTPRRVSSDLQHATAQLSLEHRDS
# Outline: as §1
# ETV7 = target: T7, ETV7 (Homo sapiens, UniProt Q9Y603 1-341)
# T7 sequence: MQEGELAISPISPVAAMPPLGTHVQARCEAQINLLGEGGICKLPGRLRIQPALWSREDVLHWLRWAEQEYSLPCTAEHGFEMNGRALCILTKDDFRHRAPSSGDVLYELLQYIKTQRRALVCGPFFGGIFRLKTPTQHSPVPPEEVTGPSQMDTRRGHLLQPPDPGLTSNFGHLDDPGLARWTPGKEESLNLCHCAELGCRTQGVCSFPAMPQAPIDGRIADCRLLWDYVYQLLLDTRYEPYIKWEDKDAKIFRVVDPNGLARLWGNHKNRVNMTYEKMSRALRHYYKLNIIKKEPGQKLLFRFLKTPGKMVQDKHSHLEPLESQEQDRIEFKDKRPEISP
# Outline: as §1
# ETV3 = target: T8, ETV3 (Homo sapiens, UniProt P41162-2 1-143)
# T8 sequence: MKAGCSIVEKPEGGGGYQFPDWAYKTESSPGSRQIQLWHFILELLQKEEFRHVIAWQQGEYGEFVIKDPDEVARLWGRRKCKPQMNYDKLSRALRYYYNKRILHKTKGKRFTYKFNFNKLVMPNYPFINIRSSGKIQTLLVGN
# Outline: as §1
# ETV6 = ETV6 (Homo sapiens, UniProt P41212 1-452)
# Chain of ETV6 (P41212 whole entry): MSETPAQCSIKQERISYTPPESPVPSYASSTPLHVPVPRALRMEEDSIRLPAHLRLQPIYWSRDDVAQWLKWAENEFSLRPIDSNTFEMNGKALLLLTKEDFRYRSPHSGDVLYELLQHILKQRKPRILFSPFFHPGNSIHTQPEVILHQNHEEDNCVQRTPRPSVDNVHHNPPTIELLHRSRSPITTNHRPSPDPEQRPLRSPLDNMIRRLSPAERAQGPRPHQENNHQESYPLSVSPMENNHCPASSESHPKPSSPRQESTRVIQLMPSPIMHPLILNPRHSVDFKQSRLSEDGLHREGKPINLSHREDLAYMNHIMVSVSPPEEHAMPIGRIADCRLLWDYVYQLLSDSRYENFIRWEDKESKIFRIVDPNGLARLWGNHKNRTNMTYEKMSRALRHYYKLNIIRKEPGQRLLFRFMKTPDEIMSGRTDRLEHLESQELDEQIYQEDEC
# Outline: as §1
sequence,measurement,setting,value
AGAAGT,binding signal,GABPA,"1.05 fold enrichment (6-mer frequency, TF over GST control)"
same,binding signal,EHF,"1.06 fold enrichment (6-mer frequency, TF over GST control)"
same,binding signal,ETV5,"1.09 fold enrichment (6-mer frequency, TF over GST control)"
same,binding signal,ELF4,"1.06 fold enrichment (6-mer frequency, TF over GST control)"
same,binding signal,ELK4,"1.16 fold enrichment (6-mer frequency, TF over GST control)"
same,binding signal,ETV2,"1.03 fold enrichment (6-mer frequency, TF over GST control)"
same,binding signal,ELF3,"1.05 fold enrichment (6-mer frequency, TF over GST control)"
same,binding signal,ETV1,"1.05 fold enrichment (6-mer frequency, TF over GST control)"
same,binding signal,ERF,"1.05 fold enrichment (6-mer frequency, TF over GST control)"
same,binding signal,ETV7,"1.13 fold enrichment (6-mer frequency, TF over GST control)"
same,binding signal,ETV3,"1.01 fold enrichment (6-mer frequency, TF over GST control)"
same,binding signal,ETV6,"1.07 fold enrichment (6-mer frequency, TF over GST control)"
